Source: PubChem (National Center for Advancing Translational Sciences (NCATS))
KB-V1 MDR tox: KB-V1 MDR subline cytotoxicity; KB-V1 MDR cells viability, CellTiter-Glo, 72 h; hit rate 3.4% among 400,000; Potency, µM (doses to about 46.1 µM), most hits filed as cytotoxic; also: nearly all actives have a fitted effect of over 60% in size
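In this primary screen, KB-V1 cells overexpressing P-gp are incubated with library compounds (lowest to highest concentration) for 72 h at 37 degrees C before a luminescent ATP viability read.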
HT1080-NT tox: kills 2HG-producing HT-1080-NT fibrosarcoma cells; Potency, µM (series often up to 46.1 µM), most hits filed as cytotoxic; hit rate 1.6% among 360,000; HT-1080-NT fibrosarcoma viability, CellTiter-Glo ATP luminescence, 48 h;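 also: NT is the 2HG producing partner of a matched IDH1 knockdown line; nearly all actives have a fitted effect of over 55% in size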
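Fibrosarcoma NT cells, 750 per well in 5% FBS RPMI, were exposed to compound for 48 hours. Viability: CellTiter-Glo luminescence.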
KB-3-1 tox: KB-3-1 parental cell cytotoxicity; KB-3-1 viability, CellTiter-Glo ATP luminescence, 72 h; Potency, µM (doses to about 46.1 µM), hits mostly cytotoxic; hit rate 1.4% among 400,000; also: nearly all actives have a fitted effect of over 60% in size
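Screening of KB-3-1 cells (DMEM, 10% FBS, phenol-red free) ran from lowest to highest compound concentration; after 72 h at 37 °C viability was read luminescently and curves fitted.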
HT1080 IDH1KD tx: toxicity to HT-1080 IDH1 knockdown cells (counter line) | HT-1080 IDH1 knockdown viability, ATP luminescence, 48 h | Potency, µM (titrated, usually from 46.1 µM), usual class: cytotoxic | AID 686971 | hit rate 2% among 360,000
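After a 2 h attachment period, IDH1KD HT-1080 cells took pin-transferred compound for 48 h at 37 °C; ATP-based luminescence after 10 min room-temperature reagent incubation reported viability.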
Hits are given with their value; 0 = inactive; ? = inconclusive; - = not tested or not shown. Only some compounds are listed: those with a hit (about 5.7% of all), similar ones and a draw of the others. Calls follow the shape of the dose curve; as a rule, active = well fitted curve in the direction sought with a large enough effect; inconclusive = small, poorly fitted or top-dose-only effect, or another doubt; inactive = no such curve, though single readings can be large; an effect the other way counts as inactive or inconclusive.

SMILES	KB-V1 MDR tox	HT1080-NT tox	KB-3-1 tox	HT1080 IDH1KD tx
O=C(C1CC(=O)N(C2CCCC2)C1)N1CCC(Cc2ccccc2)CC1 (stereo not drawn)	13µM	0	0	0
CCN(CC)S(=O)(=O)c1cccc(NC(=O)c2ccc(Br)cc2)c1	6.5µM	0	0	0
CCOC(=O)c1[nH]c2ccccc2c1NC(=O)c1ccc(OCC)cc1	0	-	0	-
C(=Nc1ccc2ccccc2n1)c1ccccn1	0	-	0	-
COc1cc2cncnc2cc1OCCCCC(N)=O	-	0	-	0
Cc1cc(C)cc(NC(=O)c2ccc(CN3CCc4ccccc4C3)cc2)c1	?	?	?	12µM
Cc1cc(C)c2c(C)ccnc2c1	0	-	0	-
Cc1onc(-c2c(F)cccc2Cl)c1C(=O)O/N=C(\N)c1ccc([N+](=O)[O-])o1	?	0	0	12µM
COC(=O)c1ccc2c(=O)n(-c3ccccc3F)c(=S)[nH]c2c1	18µM	0	?	0
O=C(O)c1ccc(N=Nc2c(O)ccc3ncccc23)cc1	?	?	?	23.1µM
COCCNC(=O)CN1C(=O)CCn2nc(-c3cn(C)c4ccccc34)cc21	0	-	0	-
CCN1/C(=C/c2ccc3cc(C)ccc3[n+]2CC)Sc2ccc3sccc3c21	0	?	2.6µM	0.92µM
COc1ccc(CNC(=O)CN(C)c2nn3c(=O)cc(C)nc3s2)cc1	0	-	0	-
COc1ccc(NC(=O)c2c(C)oc3ccc(O)c(CN4CCCCCC4)c23)cc1Cl	0	-	?	-
CCc1ccc(NC(=O)CSC2=Nc3ccccc3C3=NC(CC(=O)NCc4ccc5c(c4)OCO5)C(=O)N23)cc1 (stereo not drawn)	0	-	0	-
C=Cc1ccc(Cn2c(C)c(C(=O)NCc3cccc(C)c3)sc2=O)cc1	?	0	0	?
COc1ccc(NC(=O)CN(Cc2ccccc2)Cc2ccccc2)cc1S(N)(=O)=O	21µM	0	0	0
C1=Nc2ccccc2/C1=C/c1ccccc1	0	-	?	-
Cc1nnn(C23CC4CC(CC(CC(=O)Nc5ccc(C)c(Cl)c5)(C4)C2)C3)n1	7.31µM	0	0	0
COc1cccc(CN(C(=O)COc2ccc(Cl)c(C)c2)C2CCS(=O)(=O)C2)c1 (stereo not drawn)	0	-	0	-
Cc1cc2c(cc1C)CSC(c1ccccc1O)SC2	18µM	?	?	?
CCOc1cccc(CNc2ccc(O)cc2)c1OCc1ccccc1Cl	0	?	0	?
COc1ccc(OC)c(Nc2nc(N)nc(CCl)n2)c1	?	?	0	16µM
COC(=O)[C@@]12C[C@@H](CC(=O)NCc3cccc4ccccc34)C(=O)N(Cc3ccc4c(c3)OCO4)C1=CCC(C)(C)C2	23.1µM	?	?	?
Cc1c2ccccc2cc[n+]1CCCS(=O)(=O)[O-]	0	0	0	0
SMILES	KB-V1 MDR tox	HT1080-NT tox	KB-3-1 tox	HT1080 IDH1KD tx
COC(=O)CNc1nc(-c2ccccc2F)nc2ccccc12	0	0	0	0
Cc1oc(-c2ccccc2)nc1CNC(=O)Nc1ccccc1	0	-	0	-
COc1ccc(NS(=O)(=O)c2cc(C)ccc2NC(=O)c2cc(C)oc2C)cc1	0.259µM	0.581µM	0.0411µM	0.92µM
O=C(NNc1cc(N2CCOCC2)nc(N2CCOCC2)n1)c1ccc(Cl)c(Cl)c1	12µM	0	0	0
O=[N+]([O-])c1cc(/C=N/O)ccc1N1CCCC1	?	0	?	0
C=C1C=C(C(F)F)n2ncc(C(=O)NCc3ccccc3)c2N1	0	-	0	-
CCCCCCCCCCCCCCCC[n+]1ccc(C)c2ccccc21	13µM	-	3.7µM	-
CCCCCc1ccnc(CC(=O)c2ccc(OC)cc2)c1	0	0	23µM	0
COc1ccc(CN2CCOCC2)cc1OC	0	0	0	0
Cc1noc(-c2ccc(Cl)cc2)c1C(=O)O/N=C(\N)c1ccc(C(C)(C)C)cc1	18µM	?	?	?
Cc1ccc(N(CC(O)Cn2nc(C)cc2C)S(=O)(=O)c2ccc3ccccc3c2)cc1 (stereo not drawn)	5.8µM	0	0	0
COc1cc(Cl)ccc1OC1(C)CCN(Cc2ccc(-c3ccccn3)cc2)C1 (stereo not drawn)	0	16µM	0	?
CCOc1ccccc1NS(=O)(=O)c1cc2[nH]c(=O)c(=O)[nH]c2cc1C	0	-	0	-
O=C(Nc1ccc(OCc2cc(=O)n3c4c(sc3n2)CCCC4)cc1)c1ccc(F)cc1	0	-	0	-
CCCCCCc1nc2ccccc2c(=O)n1NC(=O)c1c(O)c2c(n(CC(C)C)c1=O)CCCC2	18.4µM	0	20.6µM	0
O=C(c1ccncc1)N(Cc1ccccc1)Cc1nc2ccccc2c(=O)[nH]1	0	0	0	0
CCc1c(C)nc2nncn2c1NCc1ccccc1	?	-	0	-
C=CCNC(=O)Cc1c(OC)ccc2cc(Br)ccc12	21µM	0	?	0
CCS(=O)(=O)N1CC(=O)N(c2cc(Cl)ccc2C)C(C)(C(=O)NC2CCCCCC2)C1 (stereo not drawn)	0	-	0	-
Cn1nc(C(=O)Nc2cccc(C(=O)NC3CC3)c2)c2ccccc2c1=O	0	0	0	0
O=C(NC1CCCC1)c1sc(=S)n2c1[nH]c(=O)c1ccccc12	?	0	12µM	0
COc1ccc(CNC(=O)C(C)n2c(=O)cc(C)c3c(C)nn(-c4ccccc4)c32)cc1 (stereo not drawn)	0	-	0	-
COc1ccccc1N1CCN(CCCCOc2cccc3ccccc23)CC1	0	?	0	16µM
CCc1noc(C)c1C(=O)OCC(=O)N1CCc2ccccc21	0	0	0	0
CN1CCN(C2Cc3cc(F)ccc3Sc3ccc(Cl)cc32)CC1 (stereo not drawn)	0	0	0	?
SMILES	KB-V1 MDR tox	HT1080-NT tox	KB-3-1 tox	HT1080 IDH1KD tx
CS(=O)(=O)c1nc(-c2ccccc2)cc(C(F)(F)F)n1	?	21µM	?	12µM
COc1ccccc1CCC(=O)O	0	-	0	-
Cc1cc(F)ccc1-n1nnc(C(N)=O)c1C	0	-	0	-
O=C(c1ccc(CS(=O)(=O)c2c(Cl)cccc2Cl)o1)N1CCN(c2ccccc2)CC1	0	-	0	-
O=C(c1ccc(S(=O)(=O)c2ccc(F)cc2)c([N+](=O)[O-])c1)N1CCCCCC1	8.2µM	0	0	?
CCCCSCCCNC(=O)CN1C(=O)COc2ccc(S(=O)(=O)N3CCC(C)CC3)cc21	?	-	0	-
CN(C)C=NC1=NN(c2cccc(C(F)(F)F)c2)CC1	2.1µM	0	21µM	0
Cc1ccccc1-n1nc2c(c1NC(=O)c1ccc(Br)o1)CSC2	13µM	0	0	0
C/C(=N\NC(=O)c1cccc(F)c1)c1ccc(Br)s1	?	11.2µM	0	5.62µM
Clc1ccc(CSc2ncn(-c3ccccc3)n2)cc1	21µM	0	0	0
